Results taken from PubChem BioAssay (EPA / NIEHS).
Records with an inconclusive call do not appear. The source made the active and inactive calls. The calls were made as follows: active = hit-call score of the fitted dose curve at least 0.9, where 1 is the maximum; inconclusive = response in the unintended direction; inactive = score below 0.9.

Target: human Esterase Plasma (ES), BCHE (gene 590) (UniProt P06276)
Assay: NVS_ENZ_hES: NovaScreen (NVS) Enzymatic Assay for human Esterase Plasma (ES) (AID 2283157)
Method: NVS_ENZ_hES is a biochemical, single-readout assay that uses extracted gene-proteins from Human plasma in a cell-free assay. Measurements were taken 0.25 hour after chemical dosing in a 96-well plate.NVS_ENZ_hES is one of one assay component(s) measured or calculated from the NVS_ENZ_hES assay. It is designed to make measurements of enzyme activity, a form of enzyme reporter, as detected with absorbance signals by Colorimetric technology.Data from the assay component NVS_ENZ_hES was analyzed into 1 assay endpoint. This assay endpoint, NVS_ENZ_hES, was analyzed in the positive analysis fitting direction relative to DMSO as the negative control and baseline of activity. Using a type of enzyme reporter, loss-of-signal activity can be used to understand changes in the enzymatic activity as they relate to the gene BCHE. Furthermore, this assay endpoint can be referred to as a primary readout, because this assay has produced multiple assay endpoints where this one serves a enzymatic activity function. To generalize the intended target to other relatable targets, this assay endpoint is annotated to the esterase intended target family, where the subfamily is pseudocholinesterase.
Binding assays used specific radioligands (tritiated, iodinated) with non-radioactive competitive displacement ligands in agonist or antagonist protocols (as indicated) and various reference compounds and inhibitors to titrate specific binding to receptors and transporters. Most enzyme assays (CYPs, kinases, phosphatases, proteases, HDACs) used recombinant protein and specific substrates (fluorescence mostly, some colorimetric and radioactive) and inhibitors, followed by a biochemical separation of substrate and product. All assays for the biochemical HTS were initially run in duplicate at a single concentration (10 uM for CYP450 assays and 25 uM for all others). Assay-chemical combinations meeting a pre-defined threshold (e.g., 30% inhibition and other criteria defined below) were then run in singleton concentration-response format with maximum concentration of 20 uM for CYPs and 50 uM for all others. Each assay was run with positive and negative controls, and concurrent controls on every plate. The follow-up (secondary) screen tested active chemical-pairs in concentration series, as well as a few additional assays not tested in the primary screen, some selected negative inactives, and several cases re-run in the concentration series for confirmatory purposes.

Chain of human Esterase Plasma (ES), BCHE (gene 590) (P06276 whole entry, looked up): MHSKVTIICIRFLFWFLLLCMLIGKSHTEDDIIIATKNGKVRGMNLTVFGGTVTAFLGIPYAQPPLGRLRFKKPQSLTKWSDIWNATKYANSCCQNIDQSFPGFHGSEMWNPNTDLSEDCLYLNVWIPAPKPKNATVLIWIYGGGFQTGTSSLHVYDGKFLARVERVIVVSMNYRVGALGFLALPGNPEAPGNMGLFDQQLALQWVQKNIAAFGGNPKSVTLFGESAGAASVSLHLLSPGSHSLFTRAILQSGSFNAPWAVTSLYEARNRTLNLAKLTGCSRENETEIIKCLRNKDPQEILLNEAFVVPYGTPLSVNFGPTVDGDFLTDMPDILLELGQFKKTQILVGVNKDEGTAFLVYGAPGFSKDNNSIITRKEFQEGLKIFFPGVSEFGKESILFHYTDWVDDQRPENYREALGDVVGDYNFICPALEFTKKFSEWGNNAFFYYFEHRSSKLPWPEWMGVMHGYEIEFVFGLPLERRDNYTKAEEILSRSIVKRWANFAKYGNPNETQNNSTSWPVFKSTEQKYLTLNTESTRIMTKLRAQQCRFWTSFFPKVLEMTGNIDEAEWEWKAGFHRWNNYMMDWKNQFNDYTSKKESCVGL

outcome, inactive:
CCC(C)(C)C(=O)O[C@H]1C[C@@H](C)C=C2C=C[C@H](C)[C@H](CC[C@@H]3C[C@@H](O)CC(=O)O3)[C@H]21
Oc1ccc2c(c1)-c1ccccc1C2
CCCN(C1CCN(C(=O)C2CCNCC2)CC1)[C@@H]1CCc2ccc(OC)cc2C1
COC(=O)c1c(Cl)c(Cl)c(C(=O)OC)c(Cl)c1Cl
O=C(O)CC(O)C(=O)O (stereo not drawn)

AC50, active:
CCOC(=O)COc1ccc2c(c1)CC(NCC(O)c1cccc(Cl)c1)CC2 (stereo not drawn) 10.9 µM
CCn1nc(Cc2ccccc2)cc1C1CCN(C[C@H]2C[C@H](N(C)[C@@H](C(=O)O)C(C)C)C[C@@H]2c2cccc(F)c2)CC1 13 µM
Cc1[nH]cnc1C[C@H]1CCc2c(C)c3ccccc3n2C1=O 14.4 µM
COCCOc1cc2cc(C(=O)NC3CCN(C(C)C)CC3)n(CC(=O)Nc3ccc(Cl)cn3)c2cn1 23.3 µM
CC[C@H]1CC[C@H](NCc2cc3c(cc2OC)[C@H]2C[C@H]2C(=O)N3C)[C@H](c2ccccc2)N1 17.3 µM
CCN(C(=O)c1cc(C)cc(OC[C@H](C)Nc2ccncc2)c1)C(C)C 11.8 µM
COc1cccc(-c2ccc(/C=C\CN3CCCCCC3)cc2Cl)c1 1.78 µM
Nc1ccc(Nc2ccccc2)cc1 29.8 µM
